Among the test systems are ERN1; FER; FES; FGFR1; FGFR2; FGFR3; FGFR4; FGR; FLT1.
Details in all cases: concentration: 1 μM, replicates: in singlicate; n = 1
In another test the test system is T1, FAK.
T1 construct: gene PTK2
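Further: KINOMEscan kinase panel screen.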

On to `COc1cc2c(cc1OC[C@@H](O)CO)ncc1c3ccc(C#N)cc3[nH]c21`, for which the “%Inh” value is 0% in the test on ERN1; 0% in the test on FAK; 0% with FER; 8% in the test on FES; 0% with FGFR1; 0% with FGFR2. Also, the “%Inh” value amounted to 0% in the test on FGFR3, 0% with FGFR4, 30% in the test with FGR and 0% with FLT1.

Regarding `CC(C)Oc1ccc2c(-c3ccnc(Nc4ccc(N5CCN(C)CC5)cc4)n3)cnn2n1` [GW696155], the “%Inh” value was 62% with ERN1; 0% in the test with FAK; 22% with FER; 15% with FES; 15% in the test on FGFR1; 1% in the test with FGFR2. Besides, the “%Inh” value is 12% in the test on FGFR3, 0% with FGFR4, 57% in the test on FGR and 59% in the test on FLT1.

For `COc1ccc(S(=O)(=O)NC2CCN(c3cc(C)nc(Nc4cccc(C#N)c4)n3)CC2)cc1.O=C(O)C(F)(F)F` [GSK1653539], the “%Inh” value worked out at 4% in the test on ERN1; 0% in the test with FAK; 23% in the test on FER; 12% with FES; 0% in the test on FGFR1; 0% in the test with FGFR2. The “%Inh” value in the test with FGFR3 is on record as 21%; in the test with FGFR4, 0%; in the test on FGR, 33%; in the test with FLT1, 12%.

Take `CSc1ccc(-c2cc3ncnc(SCC(=O)O)c3s2)cc1`: the “%Inh” value was 0% in the test with ERN1; 0% in the test on FAK; 10% in the test with FER; 9% with FES; 5% in the test on FGFR1; 0% in the test on FGFR2. The “%Inh” value is reported as 0% with FGFR3, 0% with FGFR4, 23% in the test on FGR and 2% in the test on FLT1.

On to `Cc1nnc(-c2ccc(C)c(-c3ccc(C(=O)Nc4ccc(NS(C)(=O)=O)cc4)cc3)c2)o1` [GW702865], for which the “%Inh” value in the test on ERN1 came out at 0%; in the test with FAK, 0%; with FER it was 4%; in the test on FES, 0%; in the test on FGFR1, 0%; in the test on FGFR2, 0%. The “%Inh” value was found to be 11% with FGFR3, 0% in the test on FGFR4, 24% with FGR and 25% in the test on FLT1.

As for `O=C(c1ccc(-c2cc(-c3c[nH]nc3-c3ccccn3)ccn2)cc1)N1CCOCC1` [GW812171], the “%Inh” value stood at 54% with ERN1; 0% in the test with FAK; 0% with FER; 0% with FES; 4% with FGFR1; 0% in the test with FGFR2. The “%Inh” value in the test on FGFR3, with FGFR4, with FGR and with FLT1 was 0% each time.

On to `[2H]C([2H])(c1cccc(C(F)(F)F)c1C)n1ccn2c(=O)nc(N3CCOCC3)cc12` [GSK2336394], for which the “%Inh” value with ERN1 was found to be 0%; with FAK it was 0%; in the test with FER it was 33%; in the test on FES it was 0%; in the test on FGFR1 it was 7%; in the test with FGFR2 it was 16%. For the same compound, the “%Inh” value in the test with FGFR3 came to 14%; with FGFR4 it was 5%; in the test with FGR it was 12%; in the test on FLT1, 22%.

For the compound `Cl.Oc1cccc(Nc2ccnc3cc(-c4ccncc4)ccc23)c1` [GW494601], the “%Inh” value amounted to 21% in the test on ERN1; 0% with FAK; 23% with FER; 0% in the test with FES; 59% with FGFR1; 0% in the test with FGFR2. Further, the “%Inh” value in the test on FGFR3 is given as 12%; in the test with FGFR4, 12%; in the test on FGR it was 98.1%; in the test with FLT1, 94.4%.

For the compound `NS(=O)(=O)c1cccc(-c2ccc3nccc(-c4cccc(S(N)(=O)=O)c4)c3c2)c1` [GW867253], the “%Inh” value was 39% in the test with ERN1; 0% in the test on FAK; 0% in the test on FER; 0% with FES; 11% in the test on FGFR1; 0% in the test on FGFR2. The “%Inh” value in the test with FGFR3, in the test with FGFR4, in the test with FGR and with FLT1 was 0% throughout.

On to `CCc1nc(-c2cccc(C)c2)c(-c2ccnc(NCc3ccccc3)c2)s1`, for which the “%Inh” value came to 16% in the test on ERN1; 0% with FAK; 0% with FER; 6% in the test with FES; 0% in the test on FGFR1; 8% in the test on FGFR2. Besides, the “%Inh” value in the test on FGFR3 is recorded as 0%; in the test with FGFR4, 0%; in the test with FGR, 8%; in the test with FLT1 it was 0%.

On to `O=C(NCCNc1ccnc(Nc2ccc(F)cc2)n1)c1cc2ccccc2s1` [GSK1379874], for which the “%Inh” value in the test on ERN1 came to 54%; in the test with FAK, 0%; in the test with FER, 16%; in the test on FES, 0%; in the test with FGFR1 it was 0%; in the test on FGFR2 it was 62%. Moreover, the “%Inh” value in the test with FGFR3 is 6%; in the test with FGFR4 it was 0%; in the test with FGR, 15%; in the test with FLT1 it was 19%.

For the compound `O=C(NOCC1CC1)c1ccc(F)c(F)c1Nc1ccc(I)cc1Cl`, the “%Inh” value with ERN1, in the test on FAK, in the test on FER, in the test with FES, with FGFR1 and in the test with FGFR2 was 0% throughout. For the same compound, the “%Inh” value is recorded as 0% in the test with FGFR3, 0% in the test with FGFR4, 0% in the test on FGR and 10% in the test with FLT1.

For `O=C1NC(=O)C(N2CCc3ccccc32)=C1c1cccc(Cl)c1` [SB-408010], the “%Inh” value with ERN1 worked out at 27%; in the test on FAK, 0%; in the test on FER it was 0%; in the test on FES it was 31%; with FGFR1 it was 5%; with FGFR2, 15%. Besides, the “%Inh” value worked out at 0% with FGFR3, 0% in the test with FGFR4, 22% in the test on FGR and 11% with FLT1.

Turning to `C[C@@H](Oc1cc(-n2cnc3ccc(NC(=O)NC(C)(C)C)cc32)sc1C(N)=O)c1ccccc1Cl` [GSK346294], the “%Inh” value in the test on ERN1 is listed as 13%; in the test with FAK, 0%; in the test on FER, 43%; in the test on FES, 0%; in the test on FGFR1 it was 13%; in the test with FGFR2 it was 0%. The “%Inh” value turned out to be 30% with FGFR3, 14% in the test on FGFR4, 8% in the test on FGR and 46% in the test with FLT1.

Take `COCCNC(=O)c1ccc(-c2cc(C(=O)NC3CC3)cc(F)c2C)cc1` [GW868318]: the “%Inh” value in the test on ERN1 turned out to be 38%; in the test on FAK it was 3%; with FER it was 1%; in the test on FES, 32%; in the test with FGFR1, 17%; in the test with FGFR2, 3%. The “%Inh” value with FGFR3 was 7%; in the test on FGFR4 it was 3%; in the test on FGR, 32%; in the test with FLT1, 7%.

For the compound `COc1cc2c(cc1OCCN1CCN(C)CC1)ncc1c3ccc(C#N)cc3[nH]c21`, the “%Inh” value with ERN1 is listed as 0%; in the test on FAK it was 27%; in the test on FER, 3%; in the test on FES, 0%; in the test on FGFR1, 0%; in the test on FGFR2, 7%. Also, the “%Inh” value turned out to be 0% with FGFR3, 22% in the test on FGFR4, 0% in the test on FGR and 14% in the test with FLT1.

The values above are taken from publication PMC5540273 (PLoS ONE, 2017).
